A selection: hits, their analogues and other compounds. The true share with any hit is near 15%.
Sm TGR inh = blocks Schistosoma mansoni thioredoxin glutathione reductase. Potency, µM (series often up to 114 µM), most hits filed as inhibitors. actives 3% (n = 360,000). purified TGR, DTNB reduction, TNB absorbance 405 nm. Q962Y6; further: nearly all actives have a fitted effect of over 60% in size
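First, TGR (20 nM dispensed) and NADPH were mixed with compound. Second, a 15 min room-temperature incubation followed. Third, further NADPH and then DTNB were added to start the reaction. Finally, TNB absorbance was monitored kinetically.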
HCMV antiviral = blocks human cytomegalovirus replication. AID 1259415. actives 4.5% (n = 410,000). activity change, negative = inhibition, % at 57.5 µM. HFF cells, HCMV-luciferase reporter, 72 h; hits give low values; in the data active means activity change below about -60%; inconclusive means no clear call, values can overlap the other calls; inactive means above about -39%
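Human foreskin fibroblasts infected with luciferase-reporter HCMV at MOI 1 PFU/cell, compounds at two doses. Luciferase measured 72 h post infection; normalized to buffer-only basal and Salinomycin (10uM) controls.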
Pf growth 48h = inhibits P. falciparum growth in the first generation, 48 h; Potency, µM (series often up to 28.7 µM), actives largely listed as inhibitors; AID 504832; actives 5.9% (n = 310,000); P. falciparum luciferase growth in erythrocytes, 48 h
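Luminescence readout; reporter = integrated firefly luciferase in P. falciparum. RBC culture at 2% hematocrit, 0.1% parasitemia final, 37 C/5% CO2; decreased signal taken as growth inhibition.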
HCV inh = blocks hepatitis C virus | actives 3.4% (n = 340,000) | Huh7.5.1 HCVcc-Cre infection, luciferase reporter, 44 h | Potency, µM (doses to about 41.8 µM), usual class: inhibitors
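Cells seeded at 1,000/well and cultured 4 h, then compounds added followed by HCVcc-Cre virus (~0.5 moi). After 44 h further culture, luciferase substrate was added, plates held 15 min at room temperature, and luminescence read for 15 sec.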
SARS PLpro yeast = blocks SARS-CoV papain-like protease in a yeast assay | actives 0.19% (n = 330,000) | Potency, µM (top dose mostly 32.9 µM), hits mostly activators | S. cerevisiae expressing SARS-CoV PLpro, growth rescue; calls by dose curve; further: nearly all actives have a fitted effect of over 55% in size
Pf growth 96h = inhibits malaria parasite growth, 96 h; actives 6.9% (n = 320,000); P. falciparum luciferase reporter growth, 96 h; Potency, µM (top dose mostly 28.7 µM), hits mostly inhibitors; AID 504834
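Delayed-death screen, second-generation endpoint: infected erythrocytes, 2% hematocrit, 0.05% parasitemia final; 96 hours at 37 C, 5% CO2; luciferase detection reagent; luminescence decrease equals reduced growth.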
Large screens that a line does not name were inactive. Unless noted, the call rests on the fitted dose curve; in most records, active means well fitted curve in the direction sought with a large enough effect; inconclusive means small, poorly fitted or top-dose-only effect, or another doubt; inactive means no such curve, though single readings can be large; an effect the other way counts as inactive or inconclusive.

COc1cc(/C=N\Nc2ccc([N+](=O)[O-])cc2)ccc1OCC(=O)Nc1ccc(C)c(C)c1	HCMV antiviral -72, Pf growth 48h inconclusive
CN1CCN(CC(=O)N2c3ccccc3C(C)(c3ccc(Cl)cc3)CC2(C)C)CC1 (configuration not stated)	Pf growth 96h inconclusive (no result: Pf growth 48h)
Nc1nonc1-n1nnc(C(=O)N/N=C/c2cccnc2)c1-c1ccccc1	Pf growth 48h inconclusive, Pf growth 96h 12µM
CNC(=S)Nc1ccc(N2CCCC2)c(S(=O)(=O)Nc2ccc(OC)cc2)c1	none (no result: Sm TGR inh, Pf growth 48h, Pf growth 96h)
CN(C)CCNC(=O)/C(=C/c1ccc(-c2ccc(Cl)cc2)o1)NC(=O)c1ccccc1	Pf growth 48h 13µM, HCV inh 10µM
CCOCCCNC(=O)c1ccc(N2CCCC2)c(NS(=O)(=O)c2ccc(C)cc2)c1	none
Cc1sc2ncnc(N3CCN(Cc4ccccc4)CC3)c2c1-c1ccccc1	Pf growth 48h 12µM, HCV inh inconclusive, Pf growth 96h 10µM
Cc1oc(-c2ccc(C(=O)NCCN(C)C)cc2)nc1CS(=O)(=O)c1ccccc1	HCMV antiviral -70 (no result: Pf growth 48h, HCV inh, SARS PLpro yeast, Pf growth 96h)
CC(C(=O)NC(c1ccccc1)c1ccccc1)N1CCOCC1 (configuration not stated)	none
COc1cc(-c2nc(-c3ccccc3)c(-c3cc([N+](=O)[O-])ccc3C)[nH]2)cc(OC)c1OC	HCMV antiviral -73.2, Pf growth 48h 2.62µM, HCV inh 12.6µM, Pf growth 96h inconclusive
CNc1ccc2ncc(-c3cccc(C(=O)N(C)C)c3)n2n1	HCMV antiviral -75 (no result: Sm TGR inh, Pf growth 48h, HCV inh, SARS PLpro yeast, Pf growth 96h)
CCCCc1cc(=O)oc2cc(OCC(=O)N[C@@H](Cc3ccccc3)C(=O)O)ccc12	Pf growth 48h inconclusive
Cc1cccc(-n2ncc(C(=O)Nc3ccc4c(c3)OCO4)c2C2CCN(C(=O)OC(C)(C)C)CC2)c1	HCMV antiviral inconclusive (no result: Pf growth 48h, HCV inh, SARS PLpro yeast, Pf growth 96h)
O=C(Nc1ccc(-c2csc(Nc3ccccc3)n2)cc1)c1cccc(C(F)(F)F)c1	HCMV antiviral -81, Pf growth 48h inconclusive, HCV inh inconclusive, Pf growth 96h inconclusive
CCCN1C(=O)C(Cc2nc3ccccc3c(=O)n2CC)c2cc(Br)ccc21 (configuration not stated)	HCMV antiviral -73 (no result: Pf growth 48h, HCV inh, SARS PLpro yeast, Pf growth 96h)
COc1ccc(C2=NN(C(=O)CSc3nc(=O)n4cc(C)ccc4n3)C(c3ccc(C)cc3)C2)cc1 (configuration not stated)	HCMV antiviral inconclusive, Pf growth 48h inconclusive, HCV inh inconclusive, Pf growth 96h 8.28µM
C/C(=N\NC(=S)NCc1ccccc1)c1ccc(C)o1	HCMV antiviral -106.8, HCV inh inconclusive, Pf growth 96h inconclusive
COc1ccc(C2CC(c3ccccc3)=NN2C(=O)COC(=O)C2CC2)cc1 (configuration not stated)	none
CCOc1cc(C(=S)N2CCCC2)ccc1OC	none (no result: Pf growth 48h)
CCOc1ccc2c(c1)nc(SCC(=O)c1cccs1)n2C	Sm TGR inh inconclusive, Pf growth 96h inconclusive
Clc1ccc(CSc2ccc(-c3ccco3)nn2)cc1	Sm TGR inh 28µM
Cc1c(Cl)c(C(F)F)nn1CC(=O)NC1C(=O)N2C(C(=O)O)=C(CSc3nnnn3C)CSC12 (configuration not stated)	Sm TGR inh 3.98µM, HCMV antiviral inconclusive
Cc1cccc(NC(=O)c2cc(Cl)ccc2[N+](=O)[O-])c1	HCMV antiviral -83, Pf growth 48h inconclusive
CCOC(=O)C1CCN(C2CCN(C(=O)c3oc4c(F)cccc4c3C)CC2)CC1	Pf growth 48h 8.3µM, Pf growth 96h inconclusive
Nc1nc(SCC(=O)Nc2ncc(Cl)cc2Cl)n[nH]1	none
CC1(C(=O)NS(=O)(=O)Cc2ccccc2C(F)(F)F)CCN1C(=O)c1ccco1 (configuration not stated)	none (no result: Sm TGR inh, Pf growth 48h, HCV inh, SARS PLpro yeast, Pf growth 96h)
COc1cccc(OC)c1C(=O)OCC(=O)N(c1ccccc1)C1CCCCC1	Pf growth 48h inconclusive, HCV inh inconclusive, Pf growth 96h inconclusive

Screening data as filed in PubChem BioAssay.
